From PubChem
Hits are enriched below; roughly 4.2% of the tested compounds scored in any of these assays.
AHR activator: activators of human aryl hydrocarbon receptor; P35869; AHR-responsive luciferase reporter cells, luminescence; activation, % at 5 µM; 320,000 tested, 2.5% active; AID 2796; in the data active = activation above about 47%
Target sequence (P35869 whole entry, looked up): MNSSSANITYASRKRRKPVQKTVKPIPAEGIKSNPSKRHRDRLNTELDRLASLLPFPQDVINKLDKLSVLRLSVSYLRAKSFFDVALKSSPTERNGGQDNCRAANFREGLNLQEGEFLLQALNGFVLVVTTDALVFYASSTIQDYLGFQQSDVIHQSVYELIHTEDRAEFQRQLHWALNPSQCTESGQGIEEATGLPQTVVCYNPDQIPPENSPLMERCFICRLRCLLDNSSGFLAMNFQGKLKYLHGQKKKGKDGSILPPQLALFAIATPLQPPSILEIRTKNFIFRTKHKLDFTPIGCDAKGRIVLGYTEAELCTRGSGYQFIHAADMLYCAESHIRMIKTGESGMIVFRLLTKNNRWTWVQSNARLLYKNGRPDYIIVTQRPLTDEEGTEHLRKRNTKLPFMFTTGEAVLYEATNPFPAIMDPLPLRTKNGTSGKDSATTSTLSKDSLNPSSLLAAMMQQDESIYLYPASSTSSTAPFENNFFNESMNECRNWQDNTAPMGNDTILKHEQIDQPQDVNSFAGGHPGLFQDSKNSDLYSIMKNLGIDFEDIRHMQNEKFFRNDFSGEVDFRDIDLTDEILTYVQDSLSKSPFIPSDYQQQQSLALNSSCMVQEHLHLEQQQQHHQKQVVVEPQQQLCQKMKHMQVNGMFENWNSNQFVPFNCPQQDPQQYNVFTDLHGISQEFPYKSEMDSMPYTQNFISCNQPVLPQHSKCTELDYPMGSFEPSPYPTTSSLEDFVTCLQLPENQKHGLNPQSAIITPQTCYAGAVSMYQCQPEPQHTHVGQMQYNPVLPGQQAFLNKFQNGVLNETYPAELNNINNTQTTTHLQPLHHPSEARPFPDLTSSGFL
FXN GAA850 act: increases GAA850 frataxin promoter reporter activity; HEK293 lucGAA850 FXN promoter luciferase reporter, 24 h; percent of 10 µM SAHA response; activation, % at 6 µM; 360,000 tested, 0.56% active;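 active = activation above the average of all compounds screened plus 3 SD, cutoff fixed separately per campaign, cut at about 7.5% in these data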
Wnt bcat act: activators of Wnt/beta-catenin signaling. activation, % at 9.35 µM. 300,000 tested, 1.2% active. Wnt/beta-catenin reporter cell assay, activator, plate reader. AID 743398; in the data active = activation above about 30%, passing the limit was not always enough
esBAF inh: SWI/SNF esBAF complex inhibition. reporter increase, % at 12.5 µM. AID 602393. 350,000 tested, 2% active. mouse ES cells, Bmi1-luciferase knock-in reporter, 24 h; 100% = twice the neutral-well signal; in the data active = activation above about 40%;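 note: a rise in the Bmi1 reporter signal indicates esBAF inhibition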
MITF act: activators of MITF-driven TRPM1 promoter activity in SK-MEL-5 cells. SK-MEL-5 TRPM1-promoter luciferase, 24 h; % of positive control, neutral wells = 0. activation, % at 12.5 µM. 300,000 tested, 0.75% active. AID 588334;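 active = mean activation of at least 80% with every replicate also reaching 80%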
A number is an active result; 0 = inactive; ? = inconclusive; - = not tested or not shown.

SMILES | AHR activator | FXN GAA850 act | Wnt bcat act | esBAF inh | MITF act
CN=c1scc(-c2ccccc2F)n1/N=C(\C)c1cccnc1 | 78 | 0 | 0 | - | 0
O=C(COC(=O)c1ccc(O)cc1)c1ccc2c(c1)OCCO2 | - | 0 | 38 | 0 | 0
CNS(=O)(=O)c1ccc(NC(=O)c2csc(C)c2)cc1 | 0 | 0 | 0 | - | 0
Oc1ccc(-c2csc(Nc3ncccn3)n2)c(O)c1 | 0 | 0 | 94 | 82 | 104
COc1ccc(S(=O)(=O)N(C)C[C@H]2Oc3c(NC(=O)Nc4ccc5c(c4)OCO5)cccc3C(=O)N([C@@H](C)CO)C[C@@H]2C)cc1 | - | - | - | 0 | -
CC1(C)CC(=O)/C(=N/Nc2ccc(Cl)cc2)CO1 | 0 | 0 | 51.7 | 54.6 | 0
Cc1noc(C)c1NC(=O)NCC[C@H]1CC[C@H](NC(=O)Nc2cccc(F)c2)[C@H](CO)O1 | - | - | - | 0 | -
Cc1nc2ccccn2c1-c1csc(Nc2cccc(O)c2)n1 | - | 0 | 0 | - | 0
Cc1ccc(N2C(=O)c3ccc(N)cc3C2=O)cc1C | 0 | 0 | - | 89.5 | -
CC(=O)c1c(C)[nH]c(C(=O)Nc2cccc(S(=O)(=O)N(C)c3ccccc3)c2)c1C | 0 | 0 | 0 | - | 0
C[C@H](CO)N1C[C@H](C)[C@@H](CN(C)Cc2ccc(-c3ccccc3)cc2)Oc2ccc(NC(=O)Cn3cnnn3)cc2CC1=O | - | - | - | 0 | -
Cc1noc(C)c1S(=O)(=O)Nc1ccc2c(c1)C(=O)N([C@H](C)CO)C[C@@H](C)[C@@H](CN(C)C(=O)CCCN(C)C)OCCCC[C@@H](C)O2 | - | - | - | 0 | -
O=C(N/N=C/c1c(Cl)cccc1Cl)c1ccccc1F | 60 | 0 | 0 | - | 0
c1c2c(cc3sc(N4CCOCC4)nc13)OCCO2 | 0 | 0 | 0 | 0 | 0
CC(C)NC(=O)Nc1ccc2c(c1)C(=O)N([C@H](C)CO)C[C@H](C)[C@@H](CN(C)S(=O)(=O)c1ccc(Cl)cc1)OCCCC[C@H](C)O2 | - | - | - | 0 | -
COc1ccc(C2NN=C(c3ccc(C)cc3)S2)cc1OC (configuration not stated) | 0 | 0 | 40.7 | - | 0
CCOC(=O)c1oc2cccc(O)c2c1C | 0 | 0 | - | 48 | -
CC1(C)CC(=O)c2cnc(N3CCN(c4ccccc4)CC3)nc2C1 | 0 | 0 | - | 0 | 0
COc1ccc(NC(=O)c2oc3ccccc3c2NC(=O)c2ccco2)cc1 | 69 | 0 | 0 | 0 | 0
Cc1cc(C)n(CC(C)NC(=O)c2cc(COc3c(F)cccc3F)on2)n1 (configuration not stated) | 0 | 0 | 0 | - | 0
Cc1ncsc1C(=O)N1N=C2/C(=C/c3ccccc3)CCCC2C1c1ccccc1 (configuration not stated) | 0 | 0 | - | 0 | 0
N#C[C@@H]1[C@@H](c2ccccc2)[C@H](CO)N1C(=O)Nc1cccc(F)c1 | - | - | - | 0 | -
Cc1ccc(NC(=O)c2cc(-c3ccco3)on2)cc1C | 0 | 0 | - | 47.4 | 0
Cn1c(SCCOc2ccccc2Cl)nnc1-c1cccs1 | 0 | 0 | 0 | 0 | 0
Nc1ccccc1SC1CC(=O)N(c2ccc3c(c2)OCCO3)C1=O (configuration not stated) | 0 | 0 | 35.0 | - | -
SMILES | AHR activator | FXN GAA850 act | Wnt bcat act | esBAF inh | MITF act
CC(C)(C)C(=O)NC(=S)NCCc1ccccc1 | 0 | 0 | 0 | 43 | 0
Cc1cnc(NC(=O)CSc2ccc(Cl)cc2)s1 | 0 | 0 | 0 | 0 | 0
CCCNC(=O)C[C@H]1C[C@@H]2c3cc(NC(=O)COC)ccc3O[C@@H]2[C@H](CO)O1 | - | - | - | 0 | -
CN1[C@H](CO)[C@@H]2c3ccccc3N(C(=O)Nc3ccccc3F)C[C@@H]21 | - | - | - | 0 | -
Cc1ccc(/C=N/Nc2ccc3ccccc3n2)o1 | 0 | 0 | 0 | 0 | 0
c1ccc(-c2nnc(SCCC3OCCCO3)o2)cc1 | 0 | 0 | 48 | - | 0
Cc1ccc(-c2cnc(SCCNC(=O)c3ccco3)[nH]2)cc1 | 61 | 0 | 0 | 0 | 0
CCCn1c(=N)c(C(=O)NC2CCCC2)cc2c(=O)n3cccc(C)c3nc21 | 57 | 0 | - | 0 | 0
CC(C)(C)c1csc(NC(=O)Cc2ccc(S(=O)(=O)N3CCOCC3)s2)n1 | 0 | 0 | 0 | 43 | 0
COc1ccc(-c2sc3ccc(N4CCOCC4)cc3c2C#CCCO)cc1 | 97.5 | 0 | 0 | 0 | 0
c1ccc(-c2ccccc2-c2nc(-c3cccnc3)no2)cc1 | 0 | 0 | - | 0 | 0
O=c1c2ccccc2nc(-c2ccc(Cl)c(Cl)c2)n1O | 0 | 0 | 0 | 0 | 0
FC(F)(F)c1ccc(C2NCCc3sccc32)cc1 (configuration not stated) | 64.8 | 0 | 0 | - | 0
COc1ccccc1NC(=O)c1[nH]c(C)c(C(C)=O)c1C | 54.7 | 0 | 0 | 0 | 0
C[C@H](O)C#Cc1cnc2c(c1)C(=O)N([C@H](C)CO)C[C@@H](C)[C@@H](CN(C)C(=O)CN1CCOCC1)O2 | - | - | - | 0 | -
CC(=O)Nc1ccc(N/C=C/C(=O)c2ccc(Br)cc2)cc1 | 0 | 0 | - | 0 | 0
Cc1ccc(C)c(CSc2nc3[nH]ncc3c(=O)[nH]2)c1 | 48 | 0 | 0 | - | 0
Cc1noc(C)c1S(=O)(=O)Nc1ccc2c(c1)CC(=O)N([C@H](C)CO)C[C@H](C)[C@H](CN(C)Cc1ccc(C(=O)O)cc1)O2 | - | - | - | 0 | -
C[C@H]1CCCCO[C@@H](CN(C)C(=O)c2ccncc2)[C@@H](C)CN([C@@H](C)CO)C(=O)c2cc(NS(=O)(=O)c3cn(C)cn3)ccc2O1 | - | - | - | 0 | -
O=C(Nc1ccc2ccccc2c1)c1cccc([N+](=O)[O-])c1 | 68 | 0 | 0 | 86 | 98
CCOC(=O)c1ccc(NC(=O)Nc2ncccc2C)cc1 | 0 | 0 | 0 | ? | 0
Cc1ccccc1-c1cnc2c(c1)C(=O)N([C@H](C)CO)C[C@@H](C)[C@H](CN(C)C(=O)CC1CC1)O2 | - | - | - | 0 | -
C[C@H]1CCCCO[C@H](CN(C)C(=O)C2CCCCC2)[C@@H](C)CN([C@@H](C)CO)C(=O)c2cc(NC(=O)Nc3ccc4c(c3)OCO4)ccc2O1 | - | - | - | 0 | -
COc1ccc(/C=C2\SC(=S)N(CC(=O)OCC(=O)Nc3cc(Cl)cc(Cl)c3)C2=O)cc1 | 0 | 0 | 38 | - | 0
COc1ccc(S(=O)(=O)N(C)C[C@H]2OCCCC[C@@H](C)Oc3ccc(NS(=O)(=O)c4cn(C)cn4)cc3C(=O)N([C@@H](C)CO)C[C@@H]2C)cc1 | - | - | - | 0 | -
SMILES | AHR activator | FXN GAA850 act | Wnt bcat act | esBAF inh | MITF act
O=C(CCCN1CCOCC1)c1ccc2c(c1)OCCO2 | 0 | 0 | - | 50 | 0
Cc1ccccc1OCC1Cc2c(nc(N)c(C#N)c2N)O1 (configuration not stated) | 0 | 0 | 0 | 49.0 | 0
C[C@H](CO)N1C[C@H](C)[C@@H](CN(C)C(=O)CCN(C)C)OCc2ccccc2-c2c(n(C)c3ccccc23)C1=O | - | - | - | 0 | -
CC(=O)Nc1nc2ccc(Br)cc2s1 | 0 | 0 | - | 62 | 0
C[C@H](CO)N1C[C@H](C)[C@@H](CN(C)C(=O)Nc2ccc(F)cc2)Oc2ccc(NS(=O)(=O)c3ccc(F)cc3)cc2CC1=O | - | - | - | 0 | -
C[C@@H]1CN([C@@H](C)CO)C(=O)c2c(c3ccccc3n2C)-c2ccccc2CO[C@@H]1CN(C)C(=O)Nc1ccc2c(c1)OCO2 | - | - | - | 50 | -
COc1cc(/C=N/NC(=O)c2ccoc2C)cc(OC)c1O | 0 | 0 | 0 | - | 0
COCC(=O)N1[C@@H]2CN(C(=O)Nc3ccccc3Cl)c3ccccc3[C@@H]2[C@@H]1CO | - | - | - | 0 | -
